GPR151 activ – activates the human receptor GPR151; Q8TDV0; activation, % at 11.2 µM; PathHunter beta-arrestin GPR151 cells, luminescence; 1% of 650,000 active; in the data active means activation above about 4.9%
MITF inh – inhibitors of human MITF. O75030. AlphaScreen MITF homodimerization, bead proximity signal. inhibition, % at 2.6 µM. 0.91% of 650,000 active. AID 1259374; in the data active means inhibition above about 50%
Target sequence (O75030 whole entry, looked up): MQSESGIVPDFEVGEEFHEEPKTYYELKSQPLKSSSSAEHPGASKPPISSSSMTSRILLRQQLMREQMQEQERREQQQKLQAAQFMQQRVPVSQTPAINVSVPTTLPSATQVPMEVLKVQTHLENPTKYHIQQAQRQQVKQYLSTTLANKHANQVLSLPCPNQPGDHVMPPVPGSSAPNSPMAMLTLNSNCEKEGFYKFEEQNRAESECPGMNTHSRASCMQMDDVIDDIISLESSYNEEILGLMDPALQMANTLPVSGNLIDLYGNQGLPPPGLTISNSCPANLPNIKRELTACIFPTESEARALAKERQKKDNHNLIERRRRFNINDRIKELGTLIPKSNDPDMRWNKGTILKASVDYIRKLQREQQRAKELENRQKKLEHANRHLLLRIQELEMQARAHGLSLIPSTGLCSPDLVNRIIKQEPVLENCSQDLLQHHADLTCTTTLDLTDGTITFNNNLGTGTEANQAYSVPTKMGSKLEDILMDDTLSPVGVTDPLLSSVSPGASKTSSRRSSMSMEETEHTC
FBW7 activator – activators of human E3 ligase FBW7 | Q969H0 | 0.13% of 650,000 active | AlphaScreen FBW7–phospho-cyclin E peptide binding, activator screen | normalized activity (activation), % at 26.1 µM; in the data active means normalized activity above about 1.9%;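 further: purified mutant Fbw7 with reduced substrate affinity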
TEAD-YAP inh – TEAD-YAP interaction inhibition; HEK-TIYL cells, TEAD-Gal4/YAP UAS-luciferase luminescence; inhibition, % at 9.12 µM; 1.4% of 640,000 active; AID 1259422; in the data active means inhibition above about 32%
GPR151 confirm – human GPR151 activation, confirmation screen | shares compounds with GPR151 activ | GPR151 PathHunter beta-arrestin cells, luminescence, 90 min; % of EA-reagent control over plate median | activation, % at 11.2 µM | 6,700 tested, under 10 active | AID 1508609;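 active means mean percent activation across replicates above the confirmation screen cutoff of 4.91%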
GPR119 counter – counter-screen for GPR151 activators: effect on human GPR119; GPR119 PathHunter beta-arrestin cells, luminescence, 90 min; 0 = compound-well median, 100 = enzyme-acceptor control; activation, % at 11.2 µM; 0.3% of 6,700 active; AID 1508611; shares compounds with GPR151 activ;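 active means mean percent activation in the counterscreen above 29.09%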;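 further: counterscreen on off-target GPR119 to flag nonselective hits from the GPR151 activator screen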
Of the large screens only hits and unclear results are named; the others gave an inactive call (follow-up assays come after a bar, where shown); ! = not active in a repeat. Hits are enriched below; roughly 3.4% of the tested compounds scored in any of these assays.

CCCn1cnc2cc(NCc3cc(OC)c(OC)c(OC)c3)ccc21	none
COc1ccc(CCNc2cc(C)nc(Nc3ccc(-n4ccnc4)cc3)n2)cc1	GPR151 activ 5.3, TEAD-YAP inh 77 | GPR151 confirm inactive | GPR119 counter 54
O=C(CCc1nnc(Cc2ccc3c(c2)OCO3)o1)NCCCC1CCCC1	GPR151 activ 6.9 | GPR151 confirm inactive | GPR119 counter inactive
CCCCCCCCCCCCCCCC(=O)NCCO	GPR151 activ 9.1! | GPR151 confirm inactive | GPR119 counter inactive
COc1ccccc1N1CCN(S(=O)(=O)c2cc([N+](=O)[O-])ccc2Cl)CC1	none
CCN(CC)CCOC(=O)c1ccc(NC(=O)CNC(=O)C2CCCCC2)cc1	GPR151 activ 5.9 | GPR151 confirm inactive | GPR119 counter inactive
O=C(CCS(=O)(=O)c1cc2c(cc1Cl)NC(=O)CO2)Nc1ccc(F)cc1F	GPR151 activ 5.5 | GPR151 confirm inactive | GPR119 counter inactive
CC(=O)Nc1ccc(Nc2cc(N3CCCC3CO)ncn2)cc1 (stereo unspecified)	GPR151 activ 5.2 | GPR151 confirm inactive | GPR119 counter inactive
CNc1nc(-c2ccccc2O)nc(-c2ccccc2O)n1	none
CCCC(=O)ON1C(=O)c2cccc3cccc(c23)C1=O	GPR151 activ 5.5 | GPR151 confirm inactive | GPR119 counter inactive
Cn1c(=O)c(=O)n(C)c2cc(S(=O)(=O)N3CCN(C(=O)c4ccco4)CC3)ccc21	GPR151 activ 15 | GPR151 confirm inactive | GPR119 counter inactive
CCOc1ccc(-c2[nH]nc3c2C(c2ccccc2F)C(C#N)=C(N)O3)c(OCC)c1 (stereo unspecified)	GPR151 activ 7.1 | GPR151 confirm inactive | GPR119 counter inactive
C=C(C)CN(CC)Cc1cc(Cl)ccc1O	none
O=C(C[n+]1cccc2ccccc21)c1ccc(Br)cc1	GPR151 activ 15 | GPR151 confirm inactive | GPR119 counter inactive
CCOc1ccccc1-n1c(=S)sc2c(=O)n(-c3ccc(F)cc3)c(SCC(=O)NCc3ccco3)nc21	GPR151 activ 5.4 | GPR151 confirm inactive | GPR119 counter inactive
CC(=O)Nc1cccc(-c2cnn3c(N4CCCCC4CCO)ccnc23)c1 (stereo unspecified)	none
COc1ccccc1C(=O)Oc1ccc2c(c1)C(C)=CC(C)(C)N2	none
Cc1ccccc1COc1cccc2ccc(N3CCN(C(=O)c4ccco4)CC3)nc12	none
Cc1ccc(-c2cc(C(=O)NN)c3ccccc3n2)cc1	none
COC(=O)CCC(=O)NCC1Cc2cc(Cl)cc(-c3ccc(C(=O)OC)cc3)c2O1 (stereo unspecified)	none
O=C(O)CSc1nc2ccccc2n1CC(=O)N1CCOCC1	none
O=C1C2C3C=CC(C3)C2C(=O)N1Nc1ccccc1 (stereo unspecified)	none
CCCCc1ccc(NC(=O)c2ccccc2)cc1	none
COc1ccc(CCNC(=O)c2cncc(Nc3ncccn3)c2)cc1	GPR151 activ 6.9 | GPR151 confirm inactive | GPR119 counter inactive
NC(=O)NC(=O)COc1ccc(F)cc1Br	GPR151 activ 8.2 | GPR151 confirm inactive | GPR119 counter inactive
O=C(CS(=O)(=O)c1ccccc1)Nc1nc(-c2ccc(F)cc2)cs1	GPR151 activ 9.7 | GPR151 confirm inactive | GPR119 counter inactive
COc1ccc(CCS(=O)(=O)Nc2ccc3c(c2)N(C(=O)C2CCCO2)CC3)cc1 (stereo unspecified)	GPR151 activ 5.8 | GPR151 confirm inactive | GPR119 counter inactive
COCCCNC(=O)c1ccc2c(c1)NC(=O)/C(=C\c1ccc(OC)cc1)S2	GPR151 activ 7.2 | GPR151 confirm inactive | GPR119 counter inactive
CCc1ccc(OCC(=O)Nc2cccc(C)n2)c(Br)c1	none
CCc1ccc(OCC(=O)N/N=C/c2ccccc2O)cc1	none
O=C(C1CCN(Cc2cccc(O)c2)CC1)N1CCN(Cc2ccccc2)CC1	none
COc1ccc(/C=C/C(=O)Nc2sc3c(c2C(=O)NCc2cccnc2)CCCC3)cc1	GPR151 activ 6.7 | GPR151 confirm inactive | GPR119 counter inactive
COc1ccccc1Nc1nc(-c2sc(C)nc2C)cs1	none
CCC(C)NC(=O)c1cccc(N2CCCC2=O)c1 (stereo unspecified)	none
CC(C)c1ccc(NC(=O)Cn2cccc2)cc1	none
CC(C)Cn1c(CN2CCN(c3ccccc3)CC2)nc2c1c(=O)n(C)c(=O)n2C	none
Nc1cccc(N2C(=O)c3cccc(N)c3C2=O)c1	none
COc1ccc(N2C(=O)c3ccc(NC(C)=O)cc3C2=O)cc1	none
CCOc1ccc(NC(=O)C2c3cccc[n+]3CC(=O)N2c2ccccc2O)cc1 (stereo unspecified)	GPR151 activ 5.1 | GPR151 confirm inactive | GPR119 counter inactive
CCOc1ccc(C(=O)Nc2c(C)ccc3nsnc23)cc1Br	none
O=C(Nc1cccc([N+](=O)[O-])c1)c1cccc(S(=O)(=O)Nc2cccc(F)c2)c1	none
CC1=C(C#N)C(c2cccc(I)c2)C2=C(CC(C)(C)CC2=O)N1 (stereo unspecified)	none
COc1ccc(S(=O)(=O)NCCSC(C)(C)C)c(Cl)c1Cl	GPR151 activ 8.6 | GPR151 confirm inactive | GPR119 counter inactive
CCN(CCNC(=O)c1cc(C)nn1-c1ccccc1)c1ccccc1	GPR151 activ 7.9 | GPR151 confirm inactive | GPR119 counter inactive
Cc1ccccc1Cn1c(=O)c2c(nc3n2CCCN3c2ccc(F)cc2)n(C)c1=O	GPR151 activ 9.7 | GPR151 confirm inactive | GPR119 counter inactive
O=C(C[n+]1ccccc1)Nc1ccccc1C(=O)O	GPR151 activ 7.5 | GPR151 confirm inactive | GPR119 counter inactive
COCCOC(=O)C1=C(C)Nc2ncnn2C1c1cccc(OC)c1 (stereo unspecified)	GPR151 activ 5.8 | GPR151 confirm inactive | GPR119 counter inactive
COC(=O)c1ccc(OCc2cccc(F)c2)c(OC)c1	GPR151 activ 5.9 | GPR151 confirm inactive | GPR119 counter inactive
COc1ccccc1CNC(=O)Cn1nc(C)n2c(cc3occc32)c1=O	none
Clc1ccc2c(c1)CCc1cccnc1C2=C1CCNCC1	GPR151 activ 7.8! | GPR151 confirm inactive | GPR119 counter inactive

Compound activity as filed in PubChem.
